Screening results as filed in PubChem.
ALR H2O2 inh: inhibitors of human sulfhydryl oxidase ALR; 290,000 compounds, 3.8% hits; purified ALR, DTT oxidation, H2O2 HRP-luminol luminescence; AID 485317; P55789; inhibition, % (concentration not given with the values);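 active means mean replicate inhibition above about 79%, with every replicate also reaching it, limit read from the data; inconclusive means only one of the two criteria met; inactive means mean below limit and not every replicate reaching it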
Efflux pump mplx: inhibitors of Candida antifungal efflux pumps expressed in yeast. S. cerevisiae Candida pump triplex, Nile Red efflux. inhibition, % at 10 µM. 330,000 compounds, 0.44% hits. AID 485275;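 active means plate passing quality check with inhibition over a set limit, or well fluorescence over plate mean plus 4 SD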;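 further: Nile Red retained in pooled yeast measured as flow cytometry median fluorescence; higher means more Nile Red kept so more efflux inhibition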
PABP1 MLLE inh: inhibitors of microRNA-mediated deadenylation, human PABP1 MLLE binding | GST-MLLE / FITC-PAM2 fluorescence polarization | 360,000 compounds, 0.36% hits | inhibition, % at 20 µM; in the data active means inhibition above about 35%, passing the limit was not always enough
Target sequence (P11940 whole entry, looked up): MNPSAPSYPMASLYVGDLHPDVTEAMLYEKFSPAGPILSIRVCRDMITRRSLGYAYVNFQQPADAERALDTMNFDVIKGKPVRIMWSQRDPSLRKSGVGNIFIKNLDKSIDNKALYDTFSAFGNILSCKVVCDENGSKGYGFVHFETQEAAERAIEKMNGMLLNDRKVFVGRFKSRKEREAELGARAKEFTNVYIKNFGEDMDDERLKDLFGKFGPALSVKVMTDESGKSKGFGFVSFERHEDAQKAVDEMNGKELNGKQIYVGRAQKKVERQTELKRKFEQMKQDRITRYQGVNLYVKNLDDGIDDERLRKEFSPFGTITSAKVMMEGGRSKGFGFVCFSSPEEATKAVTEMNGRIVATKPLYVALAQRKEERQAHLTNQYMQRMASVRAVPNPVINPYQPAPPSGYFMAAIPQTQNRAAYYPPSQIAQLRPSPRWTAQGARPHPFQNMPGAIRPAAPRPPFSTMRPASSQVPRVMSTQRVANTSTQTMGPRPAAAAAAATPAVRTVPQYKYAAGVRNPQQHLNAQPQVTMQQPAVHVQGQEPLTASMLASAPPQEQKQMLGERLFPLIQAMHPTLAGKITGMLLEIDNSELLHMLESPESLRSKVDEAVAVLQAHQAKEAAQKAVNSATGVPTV
UBC9 SUMO inh: blocks human SUMOylation mediated by UBC9. HTRF SUMOylation assay, SAE1/SAE2 + UBC9, in vitro. inhibition, % at 35 µM. 290,000 compounds, 0.36% hits. AID 2006; in the data active means inhibition above about 50%, passing the limit was not always enough; inconclusive means no clear call, values can overlap the other calls
PABP FP inh: blocks human PABP binding to poly(A) RNA | inhibition, % at 35 µM | fluorescence polarization | 290,000 compounds, 1% hits;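 further: calls also rest on retests at 20 µM and on dose response follow-up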
eIF4H inh: inhibitors of RNA binding by human eIF4H | eIF4H fluorescence polarization binding assay | inhibition, % at 35 µM | 290,000 compounds, 0.94% hits | AID 2012;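 further: calls also rest on retests at 20 µM and on dose response follow-up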
Numbers stand for hits; 0 = inactive; ? = inconclusive; - = no result shown; + = active, no number. Compounds with a hit are over-represented: about 4.7% of the library has one in this group of screens. Unless noted, how the calls were made is not given here.

SMILES | ALR H2O2 inh | Efflux pump mplx | PABP1 MLLE inh | UBC9 SUMO inh | PABP FP inh | eIF4H inh
CC(NC(=O)CNC(=O)c1ccccc1Br)c1cccs1 (stereo not given) | - | - | 0 | - | - | -
C=C(C)C1(O)OC(=O)C=C1OC (stereo not given) | 0 | 0 | 0 | 0 | 0 | 0
COc1nc(-c2ccccc2)cc(-c2ccccc2)n1 | - | 0 | 0 | 0 | 84.3 | +
O=C1OCCC1Sc1nc2ccccc2s1 (stereo not given) | 98 | 0 | 0 | 0 | 0 | 0
Oc1c(Cl)cc(Cl)c2cccnc12 | - | - | 0 | 0 | 0 | 0
CCCOC(=O)C(C)n1cnc2scc(-c3ccc(C)cc3)c2c1=O (stereo not given) | 0 | 0 | 0 | 0 | 0 | 0
CCOc1ccccc1C(=O)Nc1cc2c(cc1N1CCCC1)n(CC)c(=O)n2CC | 98.6 | 0 | 0 | 0 | 0 | 0
O=C(CCCn1c(=S)[nH]c2cc3c(cc2c1=O)OCO3)N1CCN(C2CCCCC2)CC1 | 83 | 0 | 0 | 0 | 0 | 0
COc1cc(/C=N/NC(=O)c2cc3ccccc3[nH]2)ccc1O | 99.6 | 0 | 0 | 0 | 0 | 0
N#C/C(=C/c1ccco1)C(N)=S | 0 | 0 | 0 | 0 | 52 | 57
S=C1Nc2ccccc2CS1 | - | - | 0 | - | - | -
CC(C)(C)c1ccc(C(=O)NCCCNC(=O)c2ccco2)cc1 | 0 | 0 | 0 | 0 | 0 | 0
Cc1cc(-c2csc3nc[nH]c(=S)c23)cc(C)c1C | 97.3 | 0 | 0 | 0 | 0 | 0
CC(C)(C)S(=O)(=O)N1C[C@H]2CC/C=C\C/C=C\2[C@@H]1CCO | - | - | 0 | - | - | -
CS(=O)(=O)N(CC(=O)N1CCN(c2ccccc2)CC1)c1cccc(Br)c1 | 0 | 0 | 0 | 0 | 0 | 0
COc1cc(O)sc1C=Nc1ccc(Cl)cc1 | 95.4 | 0 | 0 | 0 | 0 | 0
Fc1ccc(-n2c(CN3CCCCC3)n[nH]c2=S)cc1 | 87 | 0 | 0 | 0 | 0 | 0
CCCCN1CCN=C1N(C)C | - | 0 | 0 | - | - | -
N#Cc1ccccc1S(=O)(=O)N1CCN(C(=O)C2CC(=O)N(c3ccc4c(c3)OCCO4)C2)CC1 (stereo not given) | 0 | 0 | 0 | - | - | -
CCOC(=O)c1cc(C#N)c(SC(C)C(=O)NC2CCCCC2)nc1C (stereo not given) | 0 | 0 | 0 | - | - | -
COC(=O)c1ccc(NC2CC(=O)N(c3ccccc3C)C2=O)cc1 (stereo not given) | 0 | 0 | 0 | 0 | 0 | 0
COC(=O)c1sc(-c2ccc(Cl)cc2)cc1NC(=O)c1ccccc1C(=O)O | 97 | 0 | 0 | 0 | 0 | 0
O=C(CN1CCN(c2ccc(F)cc2)CC1)N1CCOCC1 | 88 | 0 | 0 | 0 | 0 | 0
Cn1c2ccccc2c2cc(C(=O)N3CCN(CCO)CC3)sc21 | 98.7 | 0 | 0 | 0 | 0 | 0
COc1ccc2[nH]c(=O)c(CN(C(C)=O)c3cc(C)ccc3C)cc2c1 | - | - | 0 | - | - | -
SMILES | ALR H2O2 inh | Efflux pump mplx | PABP1 MLLE inh | UBC9 SUMO inh | PABP FP inh | eIF4H inh
O=C(CSc1nc(O)cc(=O)n1-c1ccc(Cl)c(Cl)c1)Nc1ccc(Cl)cc1Cl | 98 | 0 | 0 | 0 | 0 | 0
O=C(COc1ccc2c3c(c(=O)oc2c1)CCCC3)NCc1cccnc1 | 0 | 0 | 0 | 0 | 0 | 0
CC1(C)CC(=O)C2=C(C1)Nc1ccccc1NC2c1ccc(F)cc1 (stereo not given) | 99 | 0 | 0 | 0 | 0 | 0
COc1ccc(C2Nc3ccccc3NC3=C2C(=O)CC(C)(C)C3)cc1OC (stereo not given) | 0 | 0 | 0 | 0 | 0 | 0
O=C(NCC1CCCO1)c1ccc2c(c1)S(=O)(=O)c1ccccc1C2=O (stereo not given) | - | 0 | 0 | - | - | -
CCOC(=O)c1ccccc1NC(=O)/C=C/C(=O)O | 98 | 0 | 0 | 0 | 0 | 0
N#C/C(=C\c1cn(CC(=O)N2CCCCC2)c2ccccc12)C(=O)NCc1ccc2c(c1)OCO2 | 0 | 0 | 0 | 0 | 82.9 | 62.2
O=C(O)c1cc(O)ccc1N=Nc1ccccc1 | 0 | 0 | 0 | 0 | 0 | 0
Cc1ccc(NC(=O)CSCC(=O)Nc2ccccc2C(=O)N2CCCCC2)cc1 | - | 0 | 0 | - | - | -
CCOC(=O)c1[nH]c(C)c(C(=O)N2CCN(c3ccccc3)CC2)c1C | 98 | 0 | 0 | 0 | 0 | 0
CC[N+](C)(CC)CCOC(=O)C(O)(c1ccccc1)C1CCCCC1 (stereo not given) | 0 | 0 | 0 | 0 | 0 | 0
CCCN1CCN(CCCNC(=O)Cn2nc(C)n3c(cc4cc(OC)ccc43)c2=O)CC1 | 0 | 0 | 0 | - | - | -
CC(CC(=O)Nc1ccc(Cl)c(S(=O)(=O)N2CCOCC2)c1)c1ccccc1 (stereo not given) | - | - | 0 | - | - | -
NC(=O)NC1CCCc2c1[nH]c1ccc(Cl)cc21 (stereo not given) | 98.1 | 0 | 0 | 0 | 0 | 0
O=C(NNc1ccc(-c2csnn2)cc1)c1ccccc1C(F)(F)F | 98.1 | 0 | 0 | 0 | 0 | 0
O=C(O)c1ccc(Nc2nc(-c3cc4ccccc4oc3=O)cs2)cc1O | - | - | 0 | 0 | 0 | 51
COC(=O)c1ccc(CSc2ncnc3c2nnn3-c2ccc(F)cc2)o1 | 99 | 0 | 0 | 0 | 0 | 0
CC1(C)Cc2c(cnn2-c2ccccc2)C(NC(=O)CCCn2cncn2)C1 (stereo not given) | 0 | 0 | 0 | 0 | 0 | 0
Cc1ccc(C(=O)C2=C(O)C(=O)N(Cc3cccnc3)C2c2ccc(Cl)c(Cl)c2)o1 (stereo not given) | 88 | 0 | 0 | 0 | 0 | 0
COc1ccc(C(=O)NCc2ccncc2)cc1S(=O)(=O)NCc1ccc(Cl)cc1 | - | 0 | 0 | - | - | -
CCC(Sc1ncnc2c1nnn2-c1ccc(F)cc1)C(=O)OC (stereo not given) | 96 | 0 | 0 | 0 | 0 | 0
COC(=O)C1CC(=O)N(c2ccc(OCc3ccccc3Cl)cc2)C1 (stereo not given) | 0 | 0 | 0 | 0 | 44 | 103
CCc1nc(SCC(=O)c2ccccc2)c2ccccc2n1 | 98.8 | 0 | 41.1 | 0 | 0 | 0
Nc1sccc1C(=O)c1ccccc1 | 98 | 0 | - | 0 | 0 | 0
Cc1sc(NC(=O)CCCC(=O)O)c(C(N)=O)c1-c1ccccc1 | 0 | 0 | 35 | 0 | 0 | 0
Cc1cc(C)cc(NC(=S)N2CCN(S(=O)(=O)c3ccccc3)CC2)c1 | 0 | 0 | 0 | 0 | 0 | 0
COc1cc(/C=C/C(=O)OCC(=O)N2CC3(C)CC2CC(C)(C)C3)ccc1O (stereo not given) | 99 | 0 | 0 | 0 | 0 | 0
O=C(CN1C(=O)C2CC=CCC2C1=O)Nc1ccccc1N1CCCC1 (stereo not given) | ? | 0 | 0 | - | - | -
